From PubChem BioAssay (NCATS)
Values joined by “and” are separate entries in the source; they are usually repeats but may differ in a detail not shown here. Equal values may be shown once. Inconclusive results are not listed. Active and inactive are the calls of the source. Unless noted, calls follow the shape of the dose curve; as a rule, active = well fitted inhibition curve with a large enough effect; inconclusive = small, poorly fitted or top-dose-only effect; inactive = flat fitted curve, though single readings scatter.

Experiments:
[1] = Drug repurposing screens with cells derived from glioblastoma tumor samples (AID 1345199); settings: GBM patient neurospheres viability, ATP luminescence, 48 h; also: % is scaled to controls: 0 for no effect and ±100 for the full control effect; nearly all actives have a fitted effect of over 40% in size
Outline: (§1)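 Four patient lines of CD133+ GBM neurospheres were screened at several concentrations; hits were retested in those lines plus three slower-growing GBM lines, using 48-hour treatment and ATP-based viability.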

astro = control astrocytes; experiment: as above; settings: viability, ATP luminescence, 48 h; series mostly up to 45.9 µM
Outline: as §1

[2] = biological target: Nuclear receptor subfamily 1 group I member 2 (Rattus norvegicus) (UniProt Q9R1A7); experiment: qHTS assay for small molecule activators of the rat pregnane X receptor (rPXR) signaling pathway (AID 651751; call rule not given here; also: 0% is about no effect); settings: rPXR reporter cells, luciferase (One-Glo), 24 h
Sequence of Nuclear receptor subfamily 1 group I member 2 (Rattus norvegicus) (Q9R1A7 whole entry, looked up): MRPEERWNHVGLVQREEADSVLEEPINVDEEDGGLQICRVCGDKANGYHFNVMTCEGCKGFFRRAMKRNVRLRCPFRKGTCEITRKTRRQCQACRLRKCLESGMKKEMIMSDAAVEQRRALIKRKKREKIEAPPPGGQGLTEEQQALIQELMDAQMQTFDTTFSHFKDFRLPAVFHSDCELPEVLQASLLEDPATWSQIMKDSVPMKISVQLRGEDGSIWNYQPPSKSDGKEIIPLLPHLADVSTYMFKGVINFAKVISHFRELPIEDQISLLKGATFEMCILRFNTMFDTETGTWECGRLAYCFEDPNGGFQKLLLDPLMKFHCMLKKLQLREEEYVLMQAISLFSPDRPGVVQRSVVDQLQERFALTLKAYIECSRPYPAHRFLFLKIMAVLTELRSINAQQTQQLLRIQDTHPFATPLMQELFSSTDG

[3] = qHTS assay for small molecule activators of the human pregnane X receptor (PXR) signaling pathway (AID 720659; call rule not given here; also: 0% is about no effect); settings: DPX-2 HepG2 CYP3A4-luciferase, 24 h; series mostly up to 92.3 µM
[4] = at 20 µM (top of the series), tumour line C
[5] = at 21.2 µM (top of the series), tumour line B
[6] = at 21.2 µM (top of the series), tumour line D
[7] = at 45.9 µM (top of the series), tumour line B
[8] = at 45.9 µM (top of the series), tumour line D
[9] = at 46 µM (top of the series), tumour line A
[10] = at 46.1 µM (top of the series), tumour line C

OC(CCN1CCCC1)(c1ccccc1)C1CCCCC1 (stereo unspecified)
inactive: activity, negative = cell killing [1, 4] 3.06% | activity, negative = cell killing [1, 5] -6.65% | activity, negative = cell killing [1, 6] -11.6% | outcome (astro)

CC(=O)OCC(COC(C)=O)OC(C)=O
inactive: activity, negative = cell killing [1, 7] 7.15% | activity, negative = cell killing [1, 8] 15.4% | activity, negative = cell killing [1, 9] -13.4% | activity, negative = cell killing [1, 10] 1.43% | outcome (astro) | max response [2] -2.17% and 2.63% | outcome [3]

O=C1C(c2[nH]c3ccccc3c2O)=Nc2ccccc21
inactive: activity, negative = cell killing [1, 7] -10% | activity, negative = cell killing [1, 8] -9.74% | activity, negative = cell killing [1, 9] -34.1% | activity, negative = cell killing [1, 10] -13.3% | outcome (astro) | max response [2] 2.85% | outcome [3]

Cc1cc(NC(=O)C2=C(O)c3ccccc3S(=O)(=O)N2C)no1
inactive: activity, negative = cell killing [1, 7] -5.07% | activity, negative = cell killing [1, 8] -8.1% | activity, negative = cell killing [1, 10] -15.1% | outcome (astro)

CC1(c2ccccc2)OC(C(=O)O)=CC1=O (stereo unspecified)
inactive: activity, negative = cell killing [1, 7] -1.24% | activity, negative = cell killing [1, 8] -9.61% | activity, negative = cell killing [1, 10] -15.9% | outcome (astro)

Cc1cccc(Nc2ccccc2C(=O)O)c1C
inactive: activity, negative = cell killing [1, 7] -15.4% | activity, negative = cell killing [1, 8] -14.4% | activity, negative = cell killing [1, 9] -20% | activity, negative = cell killing [1, 10] -15.4% | max response [2] 2.62%

CCCCCC(N)=O
inactive: activity, negative = cell killing [1, 7] -6.65% | activity, negative = cell killing [1, 8] -23.8% | activity, negative = cell killing [1, 9] -18.7% | activity, negative = cell killing [1, 10] -14.8% | outcome (astro) | max response [2] 8.83% | outcome [3]

CCN[C@H]1CN(CCCOC)S(=O)(=O)c2sc(S(N)(=O)=O)cc21
inactive: activity, negative = cell killing [1, 4] -0.607% | activity, negative = cell killing [1, 5] -9.2% | activity, negative = cell killing [1, 6] 8.52% | outcome (astro)

O=C(CN1CCNCC1)NC1CCCCC1
inactive: activity, negative = cell killing [1, 7] -13.1% | activity, negative = cell killing [1, 8] -7.64% | activity, negative = cell killing [1, 10] -22.5% | outcome (astro)
